The campaign covered roughly 39,000 compounds. About 1,500 (3.8%) were called active. The sample holds actives, similar compounds and a random draw of the others, so the mix is not that of the screen.
tested on: HSkMC (human skeletal muscle cells); test: cytotoxicity call (relative viability < 0.9); conditions: 10 µM

Row | Structure (SMILES) | cytotoxicity call
1 | C[C@@H]1CCCCO[C@H](CN(C)Cc2ccc(C(F)(F)F)cc2)[C@@H](C)CN([C@H](C)CO)C(=O)c2cc(NC(=O)NC3CCCCC3)ccc2O1 | inactive
2 | COc1ccc(OCC(=O)NCC(=O)O)cc1 | inactive
3 | C[C@H]1CCCCO[C@H](CN(C)C(=O)Nc2ccc(C(F)(F)F)cc2)[C@@H](C)CN([C@@H](C)CO)C(=O)c2cc(NC(=O)Nc3ccc(C(F)(F)F)cc3)ccc2O1 | inactive
4 | C=CC(=O)NCCCCNC(=O)C=C | inactive
5 | COc1ccc2c3c([nH]c2c1)[C@H](CO)N(Cc1ccncc1)C[C@]13CCN(CC1)Cc1ccc(cc1)-c1ccccn1 | inactive
6 | C[C@H]1CCCCO[C@H](CN(C)Cc2ccccc2)[C@@H](C)CN([C@@H](C)CO)C(=O)c2cc(NC(=O)C3CCCCC3)ccc2O1 | inactive
7 | C[C@@H]1CN([C@H](C)CO)C(=O)c2ccccc2-c2ccccc2CO[C@@H]1CN(C)Cc1cccc(C(F)(F)F)c1 | inactive
8 | Nc1c2c(nc3ccccc13)CCCC2 | inactive
9 | C[C@@H]1CN([C@@H](C)CO)S(=O)(=O)c2ccc(C#Cc3ccccc3F)cc2O[C@H]1CN(C)C(=O)c1ccc2c(c1)OCO2 | active
10 | C[C@@H]1CN([C@H](C)CO)C(=O)c2cc(NC(=O)Cn3cnnn3)ccc2O[C@H]1CN(C)C(=O)Nc1ccc2c(c1)OCO2 | inactive
11 | C[C@@H]1CN([C@H](C)CO)C(=O)Cc2cc(NS(=O)(=O)c3ccccc3)ccc2O[C@H]1CN(C)Cc1ccc(Cl)c(Cl)c1 | active
12 | COc1ccc(S(=O)(=O)Nc2cccc3c2O[C@H](CN(C)Cc2ccncc2)[C@@H](C)CN([C@H](C)CO)C3=O)cc1 | inactive
13 | CC(C)NC(=O)Nc1ccc2c(c1)CC(=O)N([C@@H](C)CO)C[C@H](C)[C@@H](CN(C)C(=O)NC1CCCCC1)O2 | inactive
14 | C[C@H](CO)N1C[C@H](C)[C@@H](CN(C)Cc2ccc(Cl)c(Cl)c2)Oc2ccc(NS(=O)(=O)c3ccccc3)cc2CC1=O | inactive
15 | C[C@@H]1CN([C@@H](C)CO)C(=O)c2cccc(NC(=O)c3nc4ccccc4s3)c2O[C@H]1CN(C)Cc1ccc(C(F)(F)F)cc1 | inactive
16 | CN[C@@H]1[C@@H](C)O[C@@H](O[C@H]2[C@H](C)O[C@@H](O[C@@H]3/C(C)=C/C[C@@H]4C[C@@H](C[C@]5(C=C[C@H](C)[C@@H](C(C)C)O5)O4)OC(=O)[C@@H]4C=C(C)[C@@H](O)[C@H]5OC/C(=C\C=C\[C@@H]3C)[C@]54O)C[C@@H]2OC)C[C@H]1OC | active
17 | C[C@@H]1CN([C@@H](C)CO)C(=O)c2cc(NC(=O)c3ccccc3)ccc2O[C@@H](C)CCCCO[C@H]1CN(C)CC1CCCCC1 | inactive
18 | C[C@H](CO)N1C[C@H](C)[C@@H](CN(C)Cc2ccc(-c3ccccc3)cc2)Oc2c(NC(=O)Nc3ccc(F)cc3)cccc2C1=O | inactive
19 | C[C@H]1CN([C@@H](C)CO)C(=O)Cc2cc(NC(=O)Nc3ccc(C(F)(F)F)cc3)ccc2O[C@H]1CN(C)Cc1ccc(-c2ccccc2)cc1 | active
20 | O=S1(=O)C[C@H](O)[C@@H](N2CCN(CCO)CC2)C1 | inactive
21 | Cc1ccc(S(=O)(=O)Nc2ccc3c(c2)CC(=O)N([C@@H](C)CO)C[C@H](C)[C@@H](CN(C)Cc2ccc(Cl)c(Cl)c2)O3)cc1 | active

Row | Structure (SMILES) | cytotoxicity call
22 | C[C@@H]1CCCCO[C@H](CN(C)C(=O)Cc2ccccc2)[C@H](C)CN([C@@H](C)CO)C(=O)c2cc(NC(=O)Nc3ccccc3)ccc2O1 | inactive
23 | COc1ccccc1C#Cc1ccc2c(c1)O[C@H](CN(C)Cc1ccncc1)[C@H](C)CN([C@@H](C)CO)S2(=O)=O | inactive
24 | C[C@@H]1CN([C@H](C)CO)C(=O)c2cc(NS(=O)(=O)c3ccc(Cl)cc3)ccc2O[C@@H](C)CCCCO[C@@H]1CN(C)Cc1ccc(C(=O)O)cc1 | inactive
25 | Cn1cnc(CCNC(=O)C[C@H]2CC[C@@H]3[C@H](COC[C@H](O)CN3C(=O)Nc3ccc(Cl)cc3)O2)c1 | inactive
26 | NC(=O)CSc1ncn(-c2ccccc2)n1 | inactive
27 | C[C@@H]1CN([C@@H](C)CO)C(=O)c2cc(NC(=O)Nc3ccc(C(F)(F)F)cc3)ccc2O[C@H]1CN(C)Cc1ccc2c(c1)OCO2 | active
28 | C[C@H](CO)N1C[C@H](C)[C@@H](CN(C)C(=O)Nc2ccc(F)cc2)Oc2ccc(NC(=O)Nc3ccc(C(F)(F)F)cc3)cc2CC1=O | inactive
29 | C[C@H]1CN([C@@H](C)CO)C(=O)c2cc(NC(=O)Nc3cccc4ccccc34)ccc2O[C@H]1CN(C)Cc1ccc(-c2ccccc2)cc1 | inactive
30 | NNC(=O)[C@H]1C[C@H]2C[C@@H]1C[C@@H]2C(=O)NN | inactive
31 | C[C@@H]1CN([C@H](C)CO)S(=O)(=O)c2ccc(C#CC3CCCC3)cc2O[C@H]1CN(C)C(=O)Cc1ccncc1 | inactive
32 | C[C@@H]1CN([C@H](C)CO)C(=O)c2cc(NS(=O)(=O)c3ccccc3)ccc2O[C@@H](C)CCCCO[C@H]1CN(C)Cc1ccc(Cl)c(Cl)c1 | inactive
33 | Cc1ccc(S(=O)(=O)N(C)C[C@@H]2Oc3ccc(NC(=O)Nc4ccc(C(F)(F)F)cc4)cc3C(=O)N([C@@H](C)CO)C[C@@H]2C)cc1 | inactive
34 | C[C@H]1CN([C@@H](C)CO)C(=O)c2cc(NC(=O)Cc3cn(C)c4ccccc34)ccc2O[C@@H]1CN(C)S(C)(=O)=O | inactive
35 | O=C(O)c1ccc(N2CCCS2(=O)=O)cc1 | inactive
36 | CCC(=O)Nc1ccc2c(c1)OC[C@@H](C)N(C(=O)CN1CCOCC1)C[C@@H](C)[C@@H](OC)CN(C)C2=O | inactive
37 | CO[C@@H](CN(C)S(=O)(=O)c1cccc(Cl)c1)[C@@H](C)CN([C@@H](C)CO)S(=O)(=O)c1ccc(Cl)cc1 | inactive
38 | C[C@@H]1CN([C@H](C)CO)C(=O)c2cc(NC(=O)Cc3cn(C)c4ccccc34)ccc2O[C@@H]1CN(C)Cc1ccc(C(=O)Nc2ccccc2N)cc1 | inactive
39 | COc1ccc(CN(C)C[C@@H]2OCCCC[C@@H](C)Oc3ccc(NC(=O)Nc4ccc(C(F)(F)F)cc4)cc3C(=O)N([C@@H](C)CO)C[C@H]2C)cc1 | active
40 | O=C(CN1CCOCC1)NCC[C@@H]1CC[C@H](NS(=O)(=O)c2ccc(Cl)cc2)[C@@H](CO)O1 | inactive
41 | COc1cc(C=CC(=O)N2CCC=CC2=O)cc(OC)c1OC | active
42 | C[C@@H]1CN([C@H](C)CO)C(=O)CCCn2cc(nn2)CO[C@H]1CN(C)C(=O)Nc1ccnc(N2CCOCC2)c1 | inactive

From the antibiotic and cytotoxicity screens of Wong et al. (2023)
